Structures can show the parent of a compound that is named as a salt.
Tests used:
Details in all cases: 10 µM; exposure time 6 h
[1] = test system: Danio rerio larvae (5 dpf); test: difference in excitability vs DMSO (percentage points); higher = more excitable than DMSO
How it was run: (§1)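 Wild-type zebrafish larvae at 5 dpf were kept in 96-well plates and exposed for 6 h to 100 µL egg water holding library compound at a final concentration of 10 µM. From 3 h into exposure, the plates were held at 28.5 ℃ and photographed every 6 s through a 3-h programme of moving lines and 100 ms, 400Hz tones. Each behaviour was scored by Z-LaP Tracker, a DeepLabCut model, and averaged over 48 larvae per compound. Every value gives the compound mean minus the vehicle control mean, in percentage points.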

[2] = test system: Danio rerio larvae (5 dpf); test: difference in startle response vs DMSO (percentage points); higher = stronger startle than DMSO
How it was run: as §1

[3] = test system: Danio rerio larvae (5 dpf); test: difference in activity during first hour vs DMSO (percentage points); higher = more activity than DMSO
How it was run: as §1

[4] = test system: Danio rerio larvae (5 dpf); test: difference in habituation to acoustic stimuli vs DMSO (percentage points); higher = more habituation than DMSO
How it was run: as §1

[5] = test system: Danio rerio larvae (5 dpf); test: difference in combined optomotor response to red, green and blue moving lines vs DMSO (percentage points); higher = stronger optomotor response than DMSO
How it was run: as §1

SMILES	difference in excitability [1]	difference in startle response [2]	difference in activity during first hour [3]	difference in habituation to acoustic stimuli [4]	difference [5]
O=C(CCCN1CCC(O)(c2ccc(Cl)cc2)CC1)c1ccc(F)cc1 [Haloperidol]	17.7	-2.56	12.4	-7.67	-5.9
Clc1ccc(C(c2ccccc2Cl)C(Cl)Cl)cc1 (stereo not given) [Mitotane]	5.19	-9.33	60.8	-11.8	-15.4
CO[C@H]1C[C@@H]2CC[C@@H](C)[C@@](O)(O2)C(=O)C(=O)N2CCCC[C@H]2C(=O)O[C@H]([C@H](C)C[C@@H]2CC[C@@H](O)[C@H](OC)C2)CC(=O)[C@H](C)/C=C(\C)[C@@H](O)[C@@H](OC)C(=O)[C@H](C)C[C@H](C)/C=C/C=C/C=C/1C [Rapamycin]	5.81	-2.33	0.761	-0.387	3.4
CC#CCC(C)[C@H](O)/C=C/[C@@H]1[C@H]2C/C(=C/CCCC(=O)O)C[C@H]2C[C@H]1O (stereo not given in full) [Iloprost]	-3.4	-1.91	1.64	-1.61	1.64
CCCN(CCC)S(=O)(=O)c1ccc(C(=O)O)cc1 [Probenecid]	-3.91	4.06	8.09	3.84	9.2
CCCNCC(O)COc1ccccc1C(=O)CCc1ccccc1 (stereo not given) [Propafenone (hydrochloride)]	14.4	-3.28	8.84	0.424	6.51
C[C@H](CCC(=O)O)[C@H]1CC[C@H]2[C@@H]3[C@H](O)C[C@@H]4C[C@H](O)CC[C@]4(C)[C@H]3C[C@H](O)[C@]12C [Cholic Acid]	-2.04	2.75	8.68	3.98	-1.08
CCCc1c2oc(C(=O)O)cc(=O)c2cc2c(=O)cc(C(=O)O)n(CC)c12 [Nedocromil (sodium salt)]	-1.27	3.78	-6.98	7.47	-2.49
CC(C)(C)NC[C@H](O)COc1cccc2c1CCCC2=O [Levobunolol (hydrochloride)]	5.55	1.6	12.7	-1.95	5.62
O=C(NC1CCN(CCCCC2(C(=O)NCC(F)(F)F)c3ccccc3-c3ccccc32)CC1)c1ccccc1-c1ccc(C(F)(F)F)cc1 [Lomitapide]	17	-3.26	-7.94	-2.68	-5.57
NS(=O)(=O)c1cc2c(cc1C(F)(F)F)NCNS2(=O)=O [Hydroflumethiazide]	2.46	7.8	0.32	-1.14	-2.31
Nc1ccn([C@@H]2O[C@H](CO)[C@@H](O)[C@@H]2O)c(=O)n1 [Cytarabine]	1.17	-0.992	-3.96	-4.77	3.66
CC(C)(C(=O)c1cccnc1)c1cccnc1 [Metyrapone]	1.48	5.62	-0.661	1.75	4.5
CC(=O)OCC[N+](C)(C)C [Acetylcholine (chloride)]	5.65	0.34	-8.36	2.23	-4.37
NS(=O)(=O)c1cc(C(=O)O)c(NCc2ccco2)cc1Cl [Furosemide]	6.1	-2.57	12	-0.166	8.19
O=C(O)COCCN1CCN([C@H](c2ccccc2)c2ccc(Cl)cc2)CC1 [(R)-Cetirizine (hydrochloride)]	5.78	-3.02	-1.26	6.23	5.37
CCCN1CCCC[C@H]1C(=O)Nc1c(C)cccc1C [(-)-Ropivacaine (hydrochloride hydrate)]	-4.41	-2.15	7.62	-1.06	1.37
COc1ccc(CCN(C)CCCC(C#N)(c2ccc(OC)c(OC)c2)C(C)C)cc1OC (stereo not given) [Verapamil (hydrochloride)]	7.52	-8.68	-17.7	-4.3	-6.45
CC(CCc1ccc(O)cc1)NCCc1ccc(O)c(O)c1 (stereo not given) [Dobutamine (hydrochloride)]	10.9	6.81	-2.65	12	13.9
C[C@H](Nc1ncnc2nc[nH]c12)c1cc2cccc(Cl)c2c(=O)n1-c1ccccc1	-1.93	2.84	12.8	2.7	8.44
O=C(O)c1cc(-c2ccc(F)cc2F)ccc1O [Diflunisal]	1.22	5.89	15.2	-3.92	6.8
Cc1c(O)cccc1C(=O)N[C@@H](CSc1ccccc1)[C@H](O)CN1C[C@H]2CCCC[C@H]2C[C@H]1C(=O)NC(C)(C)C [Nelfinavir (mesylate)]	17.7	0.499	-23	2.82	-10.2
OC[C@H]1O[C@@H](c2ccc(Cl)c(Cc3ccc(O[C@H]4CCOC4)cc3)c2)[C@H](O)[C@@H](O)[C@@H]1O [Empagliflozin]	2.31	-2.32	18.8	-5.57	4.06
O=C(O)c1cc(/N=N/c2ccc(O)c(C(=O)O)c2)ccc1O [Olsalazine (sodium salt)]	-2.93	2.86	0.738	-4.79	-8.04

SMILES	difference in excitability [1]	difference in startle response [2]	difference in activity during first hour [3]	difference in habituation to acoustic stimuli [4]	difference [5]
CN(C)C(=N)NC(=N)N [Metformin (hydrochloride)]	-3.21	1.77	-3.05	-5.21	-1.97
Cc1ccc(C(=O)Nc2ccc(CN3CCN(C)CC3)c(C(F)(F)F)c2)cc1C#Cc1cnc2cccnn12 [Ponatinib]	7.08	-6.04	-11	-7.62	-12.5
CC(C)CN(C[C@@H](O)[C@H](Cc1ccccc1)NC(=O)O[C@H]1CO[C@H]2OCC[C@H]21)S(=O)(=O)c1ccc(N)cc1 [Darunavir]	-1.86	0.437	0.73	2.66	5.61
Cc1ccc(O)c([C@H](CCN(C(C)C)C(C)C)c2ccccc2)c1 [Tolterodine (tartrate)]	11.1	-0.221	-20.3	-5.38	-10.6
CCOC(=O)[C@@](C)(N)Cc1ccc(O)c(O)c1 [Methyldopate]	14.5	1.24	-2.29	-2.04	-2.04
CCOC(=O)[C@H](CCc1ccccc1)N[C@@H](C)C(=O)N1Cc2cc(OC)c(OC)cc2C[C@H]1C(=O)O [Moexipril (hydrochloride)]	11.9	-4.62	7.71	2.63	-1.21
CC=CC(=O)N(CC)c1ccccc1C [Crotamiton]	0.486	3.97	-3.58	4.95	-3.13
C[C@]12CC[C@@H]3c4ccc(O)cc4CC[C@H]3[C@@H]1CC[C@@H]2O [17β-Estradiol]	14.6	-4.36	-22.1	-4.38	-11.6
CNCc1ccc(-c2[nH]c3cc(F)cc4c3c2CCNC4=O)cc1 [Rucaparib]	15.9	5.43	-11	15.7	11
C[N+]1(C)[C@@H]2C[C@@H](OC(=O)C(O)(c3cccs3)c3cccs3)C[C@H]1[C@@H]1O[C@@H]12 [Tiotropium (bromide)]	-0.664	-4.87	-7.11	-4.6	-6.76
Nc1nc2c(c(=O)[nH]1)N(C=O)C(CNc1ccc(C(=O)NC(CCC(=O)O)C(=O)O)cc1)CN2 (racemic) [DL-Folinic Acid (calcium salt)]	-0.743	2.87	8.84	0.082	5.53
CC(=O)O[C@H]1C(=O)[C@@]2(C)[C@H]([C@H](OC(=O)c3ccccc3)[C@]3(O)C[C@H](OC(=O)[C@H](O)[C@@H](NC(=O)c4ccccc4)c4ccccc4)C(C)=C1C3(C)C)[C@]1(OC(C)=O)CO[C@@H]1C[C@@H]2O [Paclitaxel]	-11.7	-1.74	-4.46	3.51	-2.9
Oc1ccc(C2CNCCc3c2cc(O)c(O)c3Cl)cc1 (stereo not given) [Fenoldopam (mesylate)]	9.9	-2.3	4.74	-1.52	-1.12
CN1CC2c3ccccc3Oc3ccc(Cl)cc3C2C1 (racemic) [(±)-Asenapine]	15.8	-0.436	46.3	-12.3	-1.19
CC(C)(O/N=C(\C(=O)N[C@@H]1C(=O)N2C(C(=O)[O-])=C(C[n+]3ccccc3)CS[C@H]12)c1csc(N)n1)C(=O)O [Ceftazidime (hydrate)]	-0.0444	0.0878	3.86	0.293	4.55
CC(C)c1c(C(=O)Nc2ccccc2)c(-c2ccccc2)c(-c2ccc(F)cc2)n1CC[C@@H](O)C[C@@H](O)CC(=O)O [Atorvastatin (calcium salt hydrate)]	2	-0.915	-6.37	-0.794	-0.114
Cc1nc(-c2ccc(OCC(C)C)c(C#N)c2)sc1C(=O)O [Febuxostat]	-0.635	0.974	-3.02	3.9	5.26
CC(C)OC(=O)CCC/C=C\C[C@@H]1[C@@H](/C=C/C(F)(F)COc2ccccc2)[C@H](O)C[C@@H]1O [Tafluprost]	10.1	-0.187	-16	12.5	-4.17
Nc1nc(NC2CC2)c2ncn([C@H]3C=C[C@@H](CO)C3)c2n1 [Abacavir (sulfate)]	-1.01	-0.154	7.36	-0.118	5.64
COC(=O)N(C)c1c(N)nc(-c2nn(Cc3ccccc3F)c3ncccc23)nc1N [Riociguat]	1.63	0.148	7.75	4.38	-2.92
CC(C(=O)O)c1cccc(C(=O)c2ccccc2)c1 (racemic) [(±)-Ketoprofen]	0.309	-1.06	8.57	6.2	11.1
CCN(CC)C(=O)/C(C#N)=C/c1cc(O)c(O)c([N+](=O)[O-])c1 [Entacapone]	5.12	-3.47	4.7	3.38	3.62
CN(C)c1nc(N(C)C)nc(N(C)C)n1 [Altretamine]	-0.899	-2.53	-6.9	-1.7	0.893
CNCCCC12CCC(c3ccccc31)c1ccccc12 [Maprotiline (hydrochloride)]	-2.87	5.37	-7.95	0.965	2.3

— the supplement of paper PMC10515830
